The values below come from PubChem BioAssay (EPA / NIEHS).

Calls of active or inactive are those of the source. How the source made its calls: active means hit-call score of the fitted dose curve at least 0.9, where 1 is the maximum; inactive means score below 0.9.

This test is described as follows: CCTE_Deisenroth_5AR_NBTE_donor: CCTE's 5alpha-reductase NanoBRET Target Engagement Assay […], Deisenroth Lab (AID 2284319). The conditions noted are these: actives raise or lower the signal. How it is done:
CCTE_Deisenroth_5AR NBTE (5alpha-reductase NanoBRET Target Engagement Assay) is a cell-based, single-readout assay that uses HEK293T, a human kidney cell line, with measurements taken at 5 hours after chemical dosing in a 384 well plate. This assay includes a primary and secondary screen as well as an autofluorscence screen.CCTE_Deisenroth_5AR NBTE_donor is one of four assay components measured from the CCTE_Deisenroth_5AR NBTE assay. It is designed to make measurements of donor luminescence, as detected by bioluminescence intensity emission signals using spectrometry technology.Data from the assay component CCTE_Deisenroth_5AR NBTE_donor was analyzed into 1 assay endpoint. This assay endpoint, CCTE_Deisenroth_5AR NBTE_donor, was analyzed with bidirectional fitting relative to DMSO as the negative control and baseline of activity. Using a type of inducible reporter, gain or loss-of-signal activity can be used to understand changes in the donor luminescence as related to 5alpha-reductase catalytic function. Furthermore, this assay endpoint can be referred to as a secondary readout, because this assay has produced multiple assay endpoints where this one serves an artifact detection function.
For transient expression of the SRD5A2-NanoLuc fusion protein, HEK293T cells are reverse transfected with pNLF1-C-SRD5A2 expression vector and incubated for 20 hours to facilitate fusion protein expression. For assay setup, 384-well non-binding surface (NBS) microplates are pre-dispensed with test chemical across an 8-point concentration series (10 nM - 29.9 uM) with two technical replicates per run. Cell suspensions are dispensed into the microplates and incubated with test chemical for a duration of three hours. Following pre-incubation with test chemical, the testosterone tracer is dispensed into each well and incubated an additional two hours. The total incubation period with test chemical is five hours, with testosterone tracer added the final two hours to reach target engagement equilibrium. For the NanoBRET endpoint measurements, a solution of Nano-Glo substrate and extracellular NanoLuc inhibitor solution is added to each test well and immediately scanned on a plate reader configured with multichromatic emission settings for donor luminescence ([…]) and acceptor fluorescence ([…]). DMSO solvent controls are included as baseline control. Plate-matched samples are run with mock tracer conditions or testosterone tracer to discriminate any potential non-specific substrate interference.
(In general: Bioluminescence resonance energy transfer reports proximity on the nanometre scale.)
`CCN1CCC2(CC1)COc1cc3c(cc12)N(C(=O)c1ccc(-c2ccc(-c4nnc(C)o4)cc2C)cc1)CC3`: the AC50 (commonly the concentration at which the activity in the assay is half-maximal) was 2.7 µM (active).

`O=C1C(Cl)=C(Cl)C(=O)c2ccccc21`: the AC50 is 50 µM (active).

Turning to `O=C(Nc1ccc2[nH]ccc2c1)c1cc2cc(F)ccc2n1Cc1cccc(F)c1`, the result was inactive.

`CCC[CH2][Sn]([CH2]CCC)([CH2]CCC)[O]C(=O)c1ccccc1`: the AC50 was 5.2 µM (active).

Regarding `c1cc[c]([Hg][c]2ccccc2)cc1`, the molecule was called inactive.

For the molecule `C[C@@H]1C[C@@H]([C@H](O)CC2CC(=O)NC(=O)C2)C(=O)[C@@H](C)C1`, the molecule was called inactive.

As to `O=C(OC1CCCCC1)c1ccccc1C(=O)OC1CCCCC1`, the result was inactive.

Regarding `N#CN=C(N)N`, the molecule was classed as inactive.

Take `O=C(O)C(F)(F)C(F)(F)C(F)(F)C(F)(F)C(F)(F)C(F)(F)C(F)(F)C(F)(F)C(F)(F)C(F)(F)F`: the outcome was inactive.

For `C=C(C)C(=O)[O][Sn]([CH2]CCC)([CH2]CCC)[CH2]CCC`, the AC50 is 5.38 µM (active).

Take `CC(C)(c1ccc(OCC2CO2)cc1)c1ccc(OCC2CO2)cc1` (stereo unspecified): the call was inactive.

In the case of `CCC1(c2ccc(N)cc2)CCC(=O)NC1=O` (stereo unspecified), the call was inactive.

On to `CC(=O)[O][Hg][c]1ccccc1`, for which the half-maximal activity concentration (AC50) was 27.1 µM (active).

`O=[N+]([O-])c1ccc(O)c([N+](=O)[O-])c1`: the call was inactive.

Take `CCOP(=S)(OCC)Oc1nc(Cl)c(Cl)cc1Cl`: the call was inactive.

For the molecule `C[C@H]1CCCC(=O)CCC/C=C/c2cc(O)cc(O)c2C(=O)O1`, the result was inactive.
